Assay results as given in PubChem BioAssay (EPA / NIEHS).
Records with an inconclusive call do not appear. Active and inactive are the calls of the source. Rule for the calls: active = hit-call score of the fitted dose curve at least 0.9, where 1 is the maximum; inconclusive = response in the unintended direction; inactive = score below 0.9.

The compounds below were run on xenobiotic metabolism (CYP1A2), CYP1A2 (gene 1544) (assay: CLD_CYP1A2_48hr: CellzDirect (CLD) Gene Expression Assay for xenobiotic metabolism (CYP1A2) at 48 hours (AID 2283703)).
Protocol: CLD_48hr is a cell-based, multiplexed-readout assay that uses hepatocyte, a human liver primary cell, with measurements taken at 48 hours after chemical dosing in a 96-well plate.CLD_CYP1A2_48hr is one of 16 assay component(s) measured or calculated from the CLD_48hr assay. It is designed to make measurements of mRNA induction, a form of inducible reporter, as detected with chemiluminescence signals by Quantitative Nuclease Protection Assay (qNPA) technology.Data from the assay component CLD_CYP1A2_48hr was analyzed at the endpoint, CLD_CYP1A2_48hr, in the positive analysis fitting direction relative to DMSO as the negative control and baseline of activity. Using a type of inducible reporter, gain-of-signal activity can be used to understand changes in the reporter gene as they relate to the gene CYP1A2. Furthermore, this assay endpoint can be referred to as a primary readout. To generalize the intended target to other relatable targets, this assay endpoint is annotated to the cyp intended target family, where subfamily is xenobiotic metabolism.
Human hepatocyte cultures were treated daily for two consecutive days with fresh dosing solutions containing appropriate concentrations of the 320 ToxCast chemicals (chemical identities were blinded to CellzDirect and other ToxCast collaborators), vehicle control (0.2% DMSO), and positive control inducers as summarized in Table 1. Due to the large number of treatment groups and chemicals examined, the ToxCast chemicals were divided into two groups (spanning two independent cultures of hepatocytes from separate donor preparations (Hu778: ToxCast plates 1 and 2; Hu776: ToxCast plates 3 and 4). Each preparation of human hepatocyte cultures was treated with respective vehicle control, medium only control, set of six positive controls/reference chemicals for the five hepatic receptor pathways, and a subset of eight of the ToxCast chemicals (indoxacarb, pyrithiobac-sodium, norflurazon, cyhalofop-butyl, methomyl, thiram, acetochlor, and propiconazole). These replicate data, coupled with internal replicates designed within the blinded ToxCast chemical library, provided additional data to evaluate interindividual differences between hepatocyte preparations and their potential impact on chemical profiles.Cell morphology and integrity were evaluated using phase-contrast microscopy as an indicator of hepatocyte cell health (Tyson & Green, 1987). Cultures for each treatment group (i.e., media, vehicle [0.2% DMSO], positive control inducers [multiple concentrations], and the ToxCast chemicals [multiple concentrations]) were observed and cell morphology was assessed relative to vehicle control cultures at each harvest time point (0, 6, 24, or 48 h). […] Images were evaluated at the conclusion of the study to assess changes in cell integrity and account for the effects of chemical exposure on uncharacteristic changes in concentration-dependent gene expression profiles. The results from these determinations of apparent cytotoxicity were annotated (yes/no) alongside the corresponding qNPA data for reference.At the conclusion of each treatment period, hepatocyte cultures (96-well) were washed with 1 volume of HBSS, lysed by addition of 25 ul ArrayPlate lysis buffer (HTG, Tucson, AZ), and 70 ul/well of Denaturation Oil, denatured by incubation at 95C for 10 min, and frozen at approximately -70C until analysis by nuclease protection assay (qNPA) (Roberts et al., 2007). For qNPA analysis, cell lysates were thawed at 50C for approximately 30 min, qNPA probes were added, and samples were incubated at 95C for 10 min to begin the detection process by denaturing the target RNA, dissociating the duplexes and secondary structure hybridization. At the conclusion of the hybridization period, S1 nuclease reagent was added to each sample to digest all nonprotected nucleotides at 50C for 60-90 min. […]
With CCC(C)(NC(=O)c1cc(Cl)c(C)c(Cl)c1)C(=O)CCl (stereo not given) the AC50 was 20 µM (active). O=[N+]([O-])c1c(Cl)c(Cl)c(Cl)c(Cl)c1Cl was tested, and the AC50 was 3.86 µM (active). O=C(O)COc1ccc(Cl)cc1Cl was tested, and the outcome was “inactive”. With COC(=O)c1ccccc1S(=O)(=O)NC(=O)Nc1nc(C)nc(OC)n1 the outcome was “inactive”. With CCOC1Oc2ccc(OS(C)(=O)=O)cc2C1(C)C (stereo not given) the outcome was “inactive”. O=S(=O)(O)C(F)(F)C(F)(F)C(F)(F)C(F)(F)C(F)(F)C(F)(F)C(F)(F)C(F)(F)F was tested, and the outcome was “inactive”. In the case of CCOc1nc(NC)nc(NC(=O)NS(=O)(=O)c2ccccc2C(=O)OC)n1, the AC50 is reported as 14.3 µM (active). CNC(=O)/C=C(\C)OP(=O)(OC)OC was tested, and the outcome was “inactive”. In the case of COc1cc(OC)nc(NC(=O)NS(=O)(=O)c2cc(NC=O)ccc2C(=O)N(C)C)n1, the outcome is reported as “inactive”. CNC(=O)CSP(=S)(OC)OC was tested, and the outcome was “inactive”. With Oc1cc(Cl)ccc1Oc1ccc(Cl)cc1Cl the outcome was “inactive”. COP(=S)(OC)Oc1ccc(SC)c(C)c1 was tested, and the AC50 was 6.69 µM (active). In the case of Cc1cc(C)nc(NC(=O)NS(=O)(=O)c2ccccc2C(=O)OC2COC2)n1, the outcome is reported as “inactive”. With CCC(C)Nc1c([N+](=O)[O-])cc(C(C)(C)C)cc1[N+](=O)[O-] (stereo not given) the AC50 was 5.38 µM (active). For CC(C)(C)C(O)C(Oc1ccc(Cl)cc1)n1cncn1 (stereo not given), the AC50 was 5.29 µM (active). For O=C(Nc1ccccc1)Nc1cnns1, the AC50 was 3.38 µM (active). For Cc1[nH]c(=O)n(C(C)(C)C)c(=O)c1Cl, the outcome was “inactive”. O=C(NC(=O)c1c(F)cccc1F)Nc1ccc(OC(F)(F)C(F)OC(F)(F)F)c(Cl)c1 (stereo not given) was tested, and the outcome was “inactive”. CC1(c2ccc(Oc3ccccc3)cc2)OC(=O)N(Nc2ccccc2)C1=O (stereo not given) was tested, and the AC50 was 0.661 µM (active). CNC(=O)Oc1ccccc1OC(C)C was tested, and the outcome was “inactive”. For CCc1ccc(C(=O)NN(C(=O)c2cc(C)cc(C)c2)C(C)(C)C)cc1, the AC50 was 5.55 µM (active). In the case of C[C@H]1[C@H](c2ccc(Cl)cc2)SC(=O)N1C(=O)NC1CCCCC1, the AC50 is reported as 5.38 µM (active). CCCN(CCC)c1c([N+](=O)[O-])cc(C(F)(F)F)cc1[N+](=O)[O-] was tested, and the AC50 was 9.22 µM (active). With CC(C)(C)C(O)/C(=C\c1ccc(Cl)cc1Cl)n1cncn1 (stereo not given) the AC50 was 3.7 µM (active). [2H]C1([2H])[n+]2ccccc2-c2cccc[n+]2C1([2H])[2H] was tested, and the outcome was “inactive”. For O=C(O)C(F)(F)C(F)(F)C(F)(F)C(F)(F)C(F)(F)C(F)(F)C(F)(F)F, the outcome was “inactive”. In the case of CNC(=O)Oc1cccc(N=CN(C)C)c1, the outcome is reported as “inactive”. For COC(=O)c1ccccc1CS(=O)(=O)NC(=O)Nc1nc(OC)cc(OC)n1, the outcome was “inactive”. For COP(=S)(OC)Oc1ccc([N+](=O)[O-])cc1, the AC50 was 5.33 µM (active). With CCC(C)(C)C(=O)OC1=C(c2ccc(Cl)cc2Cl)C(=O)OC12CCCCC2 the AC50 was 20 µM (active). With CC(C)OC(=O)Nc1cccc(Cl)c1 the AC50 was 2.46 µM (active). For CCOCN(C(=O)CCl)c1c(C)cccc1CC, the outcome was “inactive”. For Clc1ccccc1-c1nnc(-c2ccccc2Cl)nn1, the AC50 was 20 µM (active). In the case of CCS(=O)(=O)c1cccnc1S(=O)(=O)NC(=O)Nc1nc(OC)cc(OC)n1, the outcome is reported as “inactive”. For CCCN(CCOc1c(Cl)cc(Cl)cc1Cl)C(=O)n1ccnc1, the AC50 was 0.178 µM (active). With OCCOc1ccccc1 the outcome was “inactive”. For CC(C)N(C(=O)COc1nnc(C(F)(F)F)s1)c1ccc(F)cc1, the outcome was “inactive”. In the case of CN1CSC(=S)N(C)C1, the outcome is reported as “inactive”. In the case of CCN(CC)C(=O)SCc1ccc(Cl)cc1, the outcome is reported as “inactive”. In the case of COP(=O)(OC)OC=C(Cl)Cl, the outcome is reported as “inactive”.
